Compound activity: PubChem BioAssay, National Center for Advancing Translational Sciences (NCATS)
Shown is part of a subset that was picked to be rich in hits.
FBPA Giardia inh – blocks Giardia fructose-bisphosphate aldolase activity. A8B2U2. purified Giardia FBPA. Potency, µM (titrated, usually from 59.6 µM), without a hit: top-dose activity, negative = inhibition, most hits filed as inhibitors. 0.71% of 290,000 active. AID 2451; further: potency means the concentration at half of the fitted maximal effect; on the % scale 0 is the no-effect control and ±100 the full control effect; nearly all actives have a fitted effect of over 55% in size
Target sequence (A8B2U2 whole entry, looked up): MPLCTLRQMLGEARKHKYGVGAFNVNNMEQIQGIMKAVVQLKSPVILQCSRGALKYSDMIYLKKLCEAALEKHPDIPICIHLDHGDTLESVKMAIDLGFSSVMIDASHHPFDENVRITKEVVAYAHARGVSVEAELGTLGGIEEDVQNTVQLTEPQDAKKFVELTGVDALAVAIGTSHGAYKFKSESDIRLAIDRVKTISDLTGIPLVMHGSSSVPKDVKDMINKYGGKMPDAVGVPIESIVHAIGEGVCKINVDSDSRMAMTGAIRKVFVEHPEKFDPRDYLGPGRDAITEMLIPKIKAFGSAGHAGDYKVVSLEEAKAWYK
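40 nM FBPA preincubated 10 min at RT with compound (up to 57.5 uM final), then substrate plus GAPDH/TPI/NAD/arsenate coupling and diaphorase/resazurin added. Fluorescence read after 20 min at RT, 525/598 nm.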
TbPYK inhibitor – blocks Trypanosoma brucei pyruvate kinase; Q57TT1; TbPYK enzyme, Kinase-Glo Plus ATP luminescence, 45 min; Potency, µM (doses to about 76.8 µM), without a hit: at the highest dose activity, negative = inhibition, actives largely listed as inhibitors; 0.12% of 410,000 active; further: potency means the concentration at half of the fitted maximal effect; on the % scale 0 is the no-effect control and ±100 the full control effect; nearly all actives have a fitted effect of over 50% in size
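T. brucei PYK with substrate was exposed to pin-transferred compounds across a concentration series, then started with 130 uM ADP (final). After 45 min at room temperature, Kinase-Glo Plus luminescence was read, normalized and curve-fitted.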
Shiga toxin inh – Shiga toxin inhibition; inhibition, % at 38.7 µM; Vero cells, Shiga toxin protein synthesis inhibition reporter; AID 2315; 9.2% of 290,000 active; in the data active means inhibition mostly above about 28%, no sharp cut-off; inactive means mostly below about 43%; further: 0% is about no effect
CHX counter – affects cycloheximide protein synthesis inhibition readout, counter-screen. max response, %. cell reporter, cycloheximide protein synthesis inhibition counterscreen. AID 2314. 12% of 300,000 active; in the data active means max response mostly above about 13%, no sharp cut-off; inactive means mostly below about 14%; further: read at 38.3 µM for the half of the compounds with a filed dose; 0% is about no effect
LmPK inhibitor – LmPK (Leishmania mexicana) enzyme inhibition. Q27686. purified LmPK, Kinase-Glo ATP luminescence, 1 h. Potency, µM (titrated, usually from 57.5 µM), without a hit: at the top dose activity change, negative = inhibition, most hits filed as inhibitors. 0.37% of 290,000 active. AID 1721; further: potency means the concentration at half of the fitted maximal effect; on the % scale 0 is the no-effect control and ±100 the full control effect
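Pyruvate kinase activity monitored as ATP production (luciferase luminescence). Conditions: 0.1 nM enzyme, 0.5 mM PEP, 0.1 mM ADP, 1 h, RT; normalized against uninhibited and no-enzyme wells.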
RE007 growth inh – less growth of the S. pombe RE007 Vpr strain | S. pombe RE007 Vpr strain, BacTiter-Glo ATP luminescence, 24 h | Potency, µM (series often up to 92.2 µM), without a hit: at the highest dose activity change, negative = less growth, hits mostly inhibitors | 0.21% of 360,000 active | AID 651644; active means well fitted falling curve with a large enough effect; inconclusive means small, poorly fitted or top-dose-only effect; inactive means no such curve, though single readings can be large or run the other way; further: potency means the concentration at half of the fitted maximal effect; on the % scale 0 is the no-effect control and ±100 the full control effect; nearly all actives have a fitted effect of over 50% in size
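Fission yeast strain RE007, carrying one chromosomally integrated HIV-1 vpr copy, was seeded at OD 0.01 in PMG+AL medium with 23 nL pinned compound. After 24 h at 30 °C and 99% humidity, viability was read by BacTiter-Glo luminescence.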
* marks the source's active call; other numbers are inactive results; i = inactive; u = inconclusive; x = not tested or not shown; [ ] = remark or other dose. Unless noted, the call rests on the fitted dose curve; in most records, active means well fitted curve in the direction sought with a large enough effect; inconclusive means small, poorly fitted or top-dose-only effect, or another doubt; inactive means no such curve, though single readings can be large; an effect the other way counts as inactive or inconclusive.

SMILES | FBPA Giardia inh | TbPYK inhibitor | Shiga toxin inh | CHX counter | LmPK inhibitor | RE007 growth inh
Cc1ccc(C(=O)N/N=C/c2ccc(OC(=O)c3ccccc3Cl)cc2)cn1 | x | 4% | 26 | 14* | 0% | 2%
Cc1cc(/C=N/Nc2ccc([N+](=O)[O-])cn2)c(C)n1-c1ccccc1 | -9% | -3% | 78* | 27* | 6% | 7%
CCn1c(SCC(=O)Nc2nccs2)nnc1-c1cccnc1 | x | 4% | 19 | 31* | -8% | -8%
CCc1nnc(SCc2cccc(Cl)c2)c2cc3sccc3n12 | x | 4% | x | x | x | x
COc1cccc(/C=N/NC(=S)Nc2cccnc2)c1 | -15% | -3% | 49 | 12 | -3% | 12%
COCC(C)n1c(C)cc(C(=O)CSc2nnc(-c3ccco3)o2)c1C (stereo not given) | x | -3% | x | x | x | -17%
CC(C)N1CCC(=NNC(=O)c2cccs2)CC1 | x | 0% | 114* | 46* | -12% | 2%
COc1ccc(-c2nc(C#N)c(NCCCN3CCOCC3)o2)cc1 | -7% | -1% | 24 | -3 | 4% | -3%
CNC(=S)N/N=C/c1ccc2c(c1)OCCO2 | -11% | 4% | 73* | 36* | -6% | 5%
CC(=O)Nc1nonc1-c1nnc(SCC(=O)Nc2cccc(C)c2C)n1-c1ccccc1 | x | 3% | x | x | x | x
N#CC(C#N)=Cc1ccc(N2CCCC2)cc1 | -3% | -3% | 44 | 28* | 10% | -7%
Cc1ccc(-n2nnc3ccccc3c2=O)cc1C | -3% | -12% | 100* | 50* | -2% | u
CCOC(=O)c1c(CS(=O)(=O)c2ccccc2)n(C)c2cc(Br)c(O)c(CN(C)C)c12 | -6% | -12% | -3 | -8 | 9% | -5%
COC(=O)c1ccc(NC(=O)NCCn2nnc3cc(S(=O)(=O)N(C)C)ccc32)cc1 | x | -5% | x | x | x | x
CCOC(=O)Cc1csc(NC(=O)/C=C\c2ccccc2)n1 | -9% | 5% | 53* | 32* | 1% | -7%
Cc1ccc2cc3c(N)nn(C(=O)c4cccc(F)c4)c3nc2c1 | x | -1% | x | x | x | x
O=C(Nc1ccc(NC(=O)c2ccccn2)cc1)C(=O)Nc1ccc2c(c1)OCCO2 | 16% | -6% | 62 | 8 | -11% | 10%
N#Cc1ccccc1NC(=O)C(=O)NCC(c1cccnc1)N1CCc2ccccc21 (stereo not given) | x | -10% | x | x | x | x
Cc1ccccc1-c1nnc(SCc2ccccc2)o1 | 0% | 3% | 84* | 32* | -2% | u
CCN(CC)CCCN1CC(O)=C(c2nc3ccccc3s2)C1=N | 5% | -12% | -11 | -4 | 4% | -3%
Cc1ccccc1OCc1nc(-c2ccc(NC(=O)c3ccco3)cc2)no1 | -3% | -8% | 52* | 35* | -14% | -5%
CCOc1ccccc1C(=O)N(Cc1cccs1)c1ccc(Cl)cc1 | x | -5% | x | x | x | x
COc1cc(OC)cc(C(=O)NCCc2csc(-c3cccc(C)c3)n2)c1 | x | 3% | x | x | x | x
CC(C)CC(=O)NC(=S)N(Cc1ccccc1)Cc1ccccc1 | 10% | -1% | 11 | -4 | 2% | -1%
CCN1CCN(C(=O)C2CC(c3ccc(F)cc3)=NO2)CC1 (stereo not given) | 1% | -2% | 13 | 7 | 2% | 3%
SMILES | FBPA Giardia inh | TbPYK inhibitor | Shiga toxin inh | CHX counter | LmPK inhibitor | RE007 growth inh
O=C(N/N=C/c1ccccc1F)C(=O)N1CCCCCC1 | 2% | -4% | 34* | 24* | 0% | -1%
O=c1[nH]c(COc2ccc(Cl)cc2Br)nc2ccccc12 | x | 3% | 127* | 51* | 2% | -9%
CCCCN1C(=O)/C(=C2\SC(N3CCOCC3)=NC2=O)c2ccccc21 | -1% | -4% | 99* | 28* | 4% | -24%
CC(=O)Nc1ccc(C2CC(c3ccc(Cl)cc3)=NN2c2ccccc2)cc1 (stereo not given) | 14% | -9% | -5 | 9 | 0% | 7%
N#Cc1ccc2c(c1)C[C@]1(CCCCN3C(=O)c4ccccc4C3=O)Oc3c(c(=O)oc4ccccc34)C2O1 | -4%[12.9 µM] | x | i | -1 | 0%[11.5 µM] | x
C=CCn1c(-c2csc(-c3ccccc3)n2)n[nH]c1=S | -3% | -35% | -14 | -3 | 0% | -1%
CSc1ncc(C(=O)Nc2ccc(C(C)=O)cc2)c(C)n1 | -10% | 1% | 80* | 35* | -2% | -4%
Cn1ccc(C(=O)Nc2ccc3c(c2)OCCO3)n1 | -3% | -14% | 71* | 49* | u | u
CO[C@@H](CCOCc1ccccc1)C[C@H]1O[C@H](C(=O)OC(C)C)C=C[C@@H]1C | -6% | x | x | x | x | x
CC(SC1=NCCS1)C(=O)Nc1nnc(-c2ccc(Cl)cc2)s1 (stereo not given) | 8% | 0% | 29* | 12* | 6% | -1%
Cc1ccc(CN2C(=O)C(O)(CC(=O)c3ccc(C)cc3)c3ccccc32)cc1 (stereo not given) | x | -7% | x | x | x | x
Cc1ccc(Sc2ccc(N3CCCC(C(=O)Nc4ccc(Br)cc4)C3)nn2)cc1 (stereo not given) | x | 0% | x | x | x | x
O=C1NC(=Nc2ccccc2Cl)S/C1=C\c1cc([N+](=O)[O-])ccc1O | -2% | -20% | -10 | -2 | 16% | -12%
Cc1sc(NC(=O)c2ccccc2F)c(CN2CCCCC2C)c1C (stereo not given) | -5% | -3% | 61* | 71* | -3% | -22%
CC(CN1CCOCC1)OC(=O)c1ccc2c(c1)OCCO2 (stereo not given) | 3% | 0% | 66* | 61* | -6% | 1%
CN(C)CCNC(=S)Nc1ccc(-c2nc3ccccc3[nH]2)cc1 | 0% | -15% | 122* | 46* | -4% | -10%
CCN(CC)c1ccc(/C=N/NC(=S)NC)c(O)c1 | -25% | -7% | 77* | 30* | 5% | -28%
Cc1ccc(Cl)cc1NC(=O)CSc1ccc(C(=O)O)cn1 | x | 1% | x | x | x | x
Cc1c(CC(=O)N2CCCCC2)c(=O)oc2cc3occ(C(C)(C)C)c3cc12 | x | -3% | x | x | x | x
CCOC(=O)c1c(C)oc2ncnc(NCCCN3CCN(c4cc(C)ccc4C)CC3)c12 | x | -18% | x | x | x | x
O=C1CCCC=C1[C@@H](O)C1CCCCC1 | 4%[12.9 µM] | x | x | x | x | x
COc1ccccc1NC(=O)COc1ccccc1C(=O)c1cnn(-c2ccccc2)c1 | -2% | -1% | 24 | 47* | -5% | -22%
COc1ccc(C2NC(=O)N(C)C3=C2C(=O)N(c2cccc(Cl)c2)C3)cc1 (stereo not given) | x | -6% | x | x | x | x
CC(C)Oc1cccc(C(=O)NC(=S)Nc2ccccc2)c1 | 2% | -1% | 120* | 94* | 2% | -23%
COc1ccc(C2=C(C)C(=O)N(Cc3ccc(C(=O)NC(C)c4ccccc4)cc3)S2(=O)=O)cc1 (stereo not given) | x | 1% | x | x | x | x
COc1cc(CN(C(=O)COc2ccc(C)c(C)c2)c2ccccn2)cc(OC)c1OC | x | 2% | x | x | x | x
CC1CCCN(C(C(=O)NC2CCCCC2)c2cc3c(cc2[N+](=O)[O-])OCO3)C1 (stereo not given) | u | -1% | 108* | 53* | 3% | 1%
COC(=O)c1ccc(COc2ccc(C=O)cc2)o1 | -5% | -1% | 12 | 8 | 0% | 2%
